Test results reported in the supplement of paper PMC12024424.
Structures can show the parent of a compound that is named as a salt.

These molecules were tested on Staphylococcus aureus Sa2 (MRSA, cystic fibrosis isolate) (assay: growth reduction vs untreated control (OD550); higher = stronger antibacterial activity). Settings: 0.1 mM; 24 h.
Method: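 Single-dose screen of the MedChem Express Drug Repurposing Library (0.1 mM, 1% DMSO) against planktonic MRSA S. aureus Sa2 (CF isolate) in TSB in 96-well plates, 37 °C aerobic, 24 h. Assays were run in triplicate and repeated twice.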

Compound	growth reduction [%]
COc1cc(/C=C/c2ccc(O)cc2)cc(OC)c1 [Pterostilbene]	99.9
Clc1ccc(C(Cn2ccnc2)OCc2c(Cl)cccc2Cl)c(Cl)c1 (stereo not drawn) [Isoconazole (nitrate)]	100
Cc1cccc(/C=N/Nc2cc(N3CCOCC3)nc(OCCc3ccccn3)n2)c1 [Apilimod (mesylate)]	97.4
COc1cccc(Nc2ncnn3ccc(CN4CC[C@@H](N)[C@H](O)C4)c23)c1	92.5
Cc1cc(Nc2ncc(Cl)c(Nc3ccccc3S(=O)(=O)C(C)C)n2)c(OC(C)C)cc1C1CCNCC1 [Ceritinib]	100
CCc1cc(F)c2nc(N3CCC(NC4CCOCC4)CC3)c(-c3nc(C)no3)c(C)c2c1	100
Cc1nc(Nc2ccc(F)cc2)nc(N2CCc3ccccc3C2C)c1C (stereo not drawn) [Revaprazan (hydrochloride)]	93.4
O=C(O)CCCc1cc2cc(Cl)ccc2n1S(=O)(=O)c1ccc2ncsc2c1 [Lanifibranor]	99.1
